Laboratory results as given in article PMC7819943, “Rice protein-binding microarrays: a tool to detect cis-acting elements near promoter regions in rice”.
The full ranking holds about 68,000 sequences; the median of “fluorescence intensity (a.u.)” is about 9,100, and the highest 2% start at about 16,000. For the sample, the highest values were picked, then their nearest neighbours and some sequences at random.

target: OsWRKY34 (Oryza sativa, UniProt Q0JBA9 1-250); experiment: protein-binding microarray (RPBM); PBS, 2% BSA, 51.3 ng/ul salmon testes DNA, 50 uM zinc acetate, 200 nM TF, 25 C, 1 h; high values mean tight binding; conditions: protein: recombinant; tags: N-terminal polyhistidine and DsRed monomer fusion (pET32a); label: CyDye5-dUTP incorporated in the synthesized complementary strand; 3' TTTTT single-stranded linker to array surface; dsDNA, one strand shown
Sequence (Q0JBA9 entry or part of it): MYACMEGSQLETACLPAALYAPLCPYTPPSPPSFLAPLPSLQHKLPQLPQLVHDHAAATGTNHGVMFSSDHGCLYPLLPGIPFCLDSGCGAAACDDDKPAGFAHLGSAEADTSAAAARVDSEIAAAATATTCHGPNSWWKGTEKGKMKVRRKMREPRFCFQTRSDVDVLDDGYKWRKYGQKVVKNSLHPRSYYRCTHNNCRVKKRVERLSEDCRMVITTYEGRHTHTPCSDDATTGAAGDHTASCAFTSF
Outline: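 Binding signal is defined as the fluorescence intensity of each feature in arbitrary units, read on an Axon 4000B scanner. Transcription factors with N-terminal polyhistidine and DsRed fusions came from E. coli BL21-CodonPlus and were purified on Ni–NTA. They were incubated at 200 nM for 1 h at 25 °C on a custom Agilent array that had been made double-stranded with Cy5-dUTP, with 50 µM zinc acetate present, and the array was washed.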

Row | Sequence | binding signal
1 | CGGGAGGGCGAGAGGGTTTTCGGAGCGGGAGGGGAAGATGCGGAGTCACCTAGTGCAG | 15200 fluorescence intensity (a.u.)
2 | CTGTTACTTCACAGTTATTTTTGTTGGGTGGGGACGTGGGCGGAGTCACCTAGTGCAG | 12600 fluorescence intensity (a.u.)
3 | GGGCGCCGGTATGCTTCTTCCATTCCACCTATGTGTTTCTCGGAGTCACCTAGTGCAG | 9490 fluorescence intensity (a.u.)
4 | CGTCGGGGTTGGGGTTGGGGCTGGGGCCGGCGCCGACGCCCGGAGTCACCTAGTGCAG | 13400 fluorescence intensity (a.u.)
5 | GTGGGTCCACTTGCTACACATACCACCCCACTTAAACTTTCGGAGTCACCTAGTGCAG | 8640 fluorescence intensity (a.u.)
6 | TCCCAAACCCCGCGCCGCCTCTTACCGCTTCGCGTCAGCTCGGAGTCACCTAGTGCAG | 8490 fluorescence intensity (a.u.)
7 | TTGGGGAGGATTTTTTCTTTTCATTTCATAATTAATTTCCCGGAGTCACCTAGTGCAG | 11400 fluorescence intensity (a.u.)
8 | GGGGTTTATTATTTTCCCGGGTTAAATTGCCACGTAAGCACGGAGTCACCTAGTGCAG | 10100 fluorescence intensity (a.u.)
9 | CCTCTTTATTCCATTAGCTTTTTTCATCTTCTGCTCCATCCGGAGTCACCTAGTGCAG | 10500 fluorescence intensity (a.u.)
10 | GGTGGTTCTTGCTTCACACAATCTGGCGCGCTTCAGAACACGGAGTCACCTAGTGCAG | 13300 fluorescence intensity (a.u.)
11 | TGCGGGTTGTTTTGATTGACAATTTAGTGTTGGTGTTGTTCGGAGTCACCTAGTGCAG | 9980 fluorescence intensity (a.u.)
12 | AAATCTGTAGCCCGCTGCTTTTCTCTCTCCTTATTTATCTCGGAGTCACCTAGTGCAG | 11200 fluorescence intensity (a.u.)
13 | GGGCGACAAGCACGCGTATACCCATCTATCATCCCGCTCCCGGAGTCACCTAGTGCAG | 8390 fluorescence intensity (a.u.)
14 | TAAGACGAATGGTCAAACATGTAAGAAAAAGTCAACGGTACGGAGTCACCTAGTGCAG | 12900 fluorescence intensity (a.u.)
15 | TCCTCCTCGCCGCCCGGCGAATCCCGCGCCTCCTCGCTTCCGGAGTCACCTAGTGCAG | 9070 fluorescence intensity (a.u.)
16 | GATACTCCCTCCATCCATAAATATTTGATGCCGTTGACTTCGGAGTCACCTAGTGCAG | 12300 fluorescence intensity (a.u.)
17 | TTGGGAGGGTTTTTCACGTTAAATCTCGTGTCTTCTGTAACGGAGTCACCTAGTGCAG | 29500 fluorescence intensity (a.u.)
18 | TGGATTTAGGATGTTACTTTGATTTGGGGATTTGGGGTTTCGGAGTCACCTAGTGCAG | 17200 fluorescence intensity (a.u.)
19 | ATTTAGGGAAATTATAACCATGCCACTCTGTCGTGTTTTCCGGAGTCACCTAGTGCAG | 9180 fluorescence intensity (a.u.)
20 | AGTTGTGGAGCTGTCTAAACCCATCTCTACTTCTCTACTTCGGAGTCACCTAGTGCAG | 8200 fluorescence intensity (a.u.)
21 | CTGGCCGCCATCTCCGCCAATCTCGCTGAATCGGACGCCACGGAGTCACCTAGTGCAG | 8460 fluorescence intensity (a.u.)
22 | ACCCCGTTCAACGCTCGCTTATATATATTCCCCTCTCGCACGGAGTCACCTAGTGCAG | 8640 fluorescence intensity (a.u.)
23 | TTCGGGCATACGCCACCCCGCCTTGTCATCCACCGCGCCCCGGAGTCACCTAGTGCAG | 8470 fluorescence intensity (a.u.)

Row | Sequence | binding signal
24 | CGGAGAAGTCCGGGCAGGCAAGGGGATGGGGATGGGGATGCGGAGTCACCTAGTGCAG | 12400 fluorescence intensity (a.u.)
25 | TCGCGCGTGTCACTGGGTTTGGGTTGGGTCTCTCTCTCTCCGGAGTCACCTAGTGCAG | 18400 fluorescence intensity (a.u.)
26 | CTTTTCTAGCCGTTCACTTTTTTTTACCACAGTAGTTTTTCGGAGTCACCTAGTGCAG | 16600 fluorescence intensity (a.u.)
27 | TAGTATATACATGGGTGTTTGGGAGAGAGGGGCTAAACTTCGGAGTCACCTAGTGCAG | 9540 fluorescence intensity (a.u.)
28 | GGAGGTCGGTGGCCTCGGCGGTGGAGGTCGGGGTCGGGGACGGAGTCACCTAGTGCAG | 16500 fluorescence intensity (a.u.)
29 | TTTGTTGGTGTTATGTTGACTTTTTTTTGGGAACATTACTCGGAGTCACCTAGTGCAG | 17400 fluorescence intensity (a.u.)
30 | CCATGGCGGGGTGTATTGTTGTTGTATTTGGGGTTCTGGTCGGAGTCACCTAGTGCAG | 19200 fluorescence intensity (a.u.)
31 | TAGATAGGGGATGTATAGGACAAGAGAGAACACATGCATTCGGAGTCACCTAGTGCAG | 8690 fluorescence intensity (a.u.)
32 | ATTCGTGCTCAGTTGTTTCTTTTCCAACTCCGGCGTCCTCCGGAGTCACCTAGTGCAG | 8150 fluorescence intensity (a.u.)
33 | AGGGTTGTGATTGGTTGGGAAGAGAATGTTGGTAGATAAGCGGAGTCACCTAGTGCAG | 9400 fluorescence intensity (a.u.)
34 | ATTAGGGATAACCGTCACTGTTTGTTGCTGTTTTTATGTTCGGAGTCACCTAGTGCAG | 9960 fluorescence intensity (a.u.)
35 | CTGACCACCAACAGGGTCACTGTCGCGTTTGCTCGATACTCGGAGTCACCTAGTGCAG | 9920 fluorescence intensity (a.u.)
36 | GAAGTGAATAGTAGAGGGTTTTGATGGGTTGGGAAGAGAACGGAGTCACCTAGTGCAG | 11200 fluorescence intensity (a.u.)
37 | ATGTTTTTCTTTTCTTTCTTCTTTTTTTTGTTTTTGACCTCGGAGTCACCTAGTGCAG | 11900 fluorescence intensity (a.u.)
38 | GCCGATAGAGGCATGGGGTTTGTTCAGATTGATGTCATTTCGGAGTCACCTAGTGCAG | 9370 fluorescence intensity (a.u.)
39 | TTCCGCGTCAACCACCACCGCGCCGGCGTGCGCCTCCGCGCGGAGTCACCTAGTGCAG | 10300 fluorescence intensity (a.u.)
40 | AATGGTGCAATACAATTTCAAGCGTATCACTGTTGTTCCTCGGAGTCACCTAGTGCAG | 9720 fluorescence intensity (a.u.)
41 | CAATGCACTGTTCATCTTCAGTAGTTATGTTTTCTCAGTGCGGAGTCACCTAGTGCAG | 10400 fluorescence intensity (a.u.)
42 | TGGAGGTGGTGGTGGGAGGAAGGGGAGGAGGAGGCGCGGCCGGAGTCACCTAGTGCAG | 15100 fluorescence intensity (a.u.)
43 | TTCGTGGATGGGGTGGGCTCTTTCTCACTGTTATATTGTCCGGAGTCACCTAGTGCAG | 27500 fluorescence intensity (a.u.)
44 | ACCCACCCACCCACCCGGTCTGTCTCCTAACCCCGGTCGCCGGAGTCACCTAGTGCAG | 12600 fluorescence intensity (a.u.)
45 | TCACCGATTCACTCTCCTAGTCCTAGAGTCCTGGTCCATCCGGAGTCACCTAGTGCAG | 8440 fluorescence intensity (a.u.)
